{
  "source": "PubChem BioAssay (NCATS)",
  "note": "Results filed as inconclusive are left out. A call without a number means that no potency is given here. Active and inactive are the calls of the source. Calls come from the whole dose curve; as a rule, active = well fitted inhibition curve with a large enough effect; inconclusive = small, poorly fitted or top-dose-only effect; inactive = no such curve, though single readings can be large or run the other way. Potency is the fitted concentration of half-maximal effect.",
  "data": [
    {"test": "HTS Assay for Allosteric Antagonists of the Human D2 Dopamine Receptor: Hit Validation in HTRF (AID 624455);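 note: stable D1 dopamine receptor cell line scored for blocking the D1 response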", "conditions": "Cells stably expressing D1 dopamine receptor, inhibition mode; series mostly up to 46.1 µM", "outline": "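Inhibition of the D1-mediated response is measured by HTRF in cells that stably express the D1 dopamine receptor. Compounds reaching this step are hits from calcium-flux antagonism testing at EC80 dopamine in inducible Hek293 Trex D2 cells.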", "values": [
      {"smiles": "CN1CCN(CC(=O)N2c3ccccc3C(=O)Nc3cccnc32)CC1", "Potency": "3.66 µM (active)"},
      {"smiles": "CN(C(=O)CCCOc1ccc2[nH]c(=O)ccc2c1)C1CCCCC1", "Potency": "inactive"},
      {"smiles": "CCOC(=O)C1=C(C)NC(C)=C(C(=O)OC)C1c1cccc(Cl)c1Cl", "note": "(stereo unspecified)", "Potency": "inactive"},
      {"smiles": "Cc1cccc(C)c1NC(=O)C(C)N", "note": "(stereo unspecified)", "Potency": "inactive"},
      {"smiles": "CN(C)CCN(Cc1cccs1)c1ccccn1", "Potency": "inactive"},
      {"smiles": "NS(=O)(=O)c1cc2c(cc1Cl)NC(C1CC3C=CC1C3)NS2(=O)=O", "note": "(stereo unspecified)", "Potency": "inactive"},
      {"smiles": "Cc1scc2c1N(C(=O)CN1CCN(C)CC1)c1ccccc1NC2=O", "Potency": "inactive"},
      {"smiles": "CCn1cc(C(=O)O)c(=O)c2cc3c(cc21)OCO3", "Potency": "inactive"},
      {"smiles": "NCCCNCCSP(=O)(O)O", "Potency": "inactive"},
      {"smiles": "C(=C\\c1ccccc1)/CN1CCN(C(c2ccccc2)c2ccccc2)CC1", "Potency": "inactive"},
      {"smiles": "C[N+](C)(C)CCOC(N)=O", "Potency": "inactive"},
      {"smiles": "C[N+](C)(C)CCOC(=O)CCC(=O)OCC[N+](C)(C)C", "Potency": "inactive"},
      {"smiles": "CC(C)NNC(=O)c1ccncc1", "Potency": "inactive"},
      {"smiles": "CCN1CCC[C@H]1CNC(=O)c1c(O)c(Cl)cc(Cl)c1OC", "Potency": "inactive"},
      {"smiles": "Cc1nc2ccccn2c(=O)c1CCN1CCC(C(=O)c2ccc(F)cc2)CC1", "Potency": "inactive"},
      {"smiles": "C[C@]12CCC(=O)C=C1CC[C@@H]1[C@@H]2CC[C@@]2(C)[C@H]1CC[C@]2(O)C(=O)CO", "Potency": "inactive"},
      {"smiles": "CCN(CC)CCCN(c1ccccc1)C1Cc2ccccc2C1", "Potency": "inactive"},
      {"smiles": "O=C(CCNNC(=O)c1ccncc1)NCc1ccccc1", "Potency": "inactive"},
      {"smiles": "CC(C)[N+](C)(CCOC(=O)C1c2ccccc2Oc2ccccc21)C(C)C", "Potency": "inactive"},
      {"smiles": "Nc1c2c(nc3ccccc13)CCCC2O", "note": "(stereo unspecified)", "Potency": "inactive"},
      {"smiles": "NC(N)=NC(=O)Cc1c(Cl)cccc1Cl", "Potency": "inactive"},
      {"smiles": "COc1ccc(CCN(C)CCCC(C#N)(c2cc(OC)c(OC)c(OC)c2)C(C)C)cc1OC", "note": "(stereo unspecified)", "Potency": "inactive"},
      {"smiles": "CC(C)(C)c1ccc(C(=O)CCCN2CCC(OC(c3ccccc3)c3ccccc3)CC2)cc1", "Potency": "inactive"},
      {"smiles": "CN(C)C/C=C(/c1ccc(Br)cc1)c1cccnc1", "Potency": "inactive"},
      {"smiles": "C[N+](C)(C)CCCCCCCCCC[N+](C)(C)C", "Potency": "inactive"},
      {"smiles": "CN(C)CCOC(=O)COc1ccc(Cl)cc1", "Potency": "inactive"},
      {"smiles": "OCCN1CCN(CCCN2c3ccccc3C=Cc3ccccc32)CC1", "Potency": "inactive"},
      {"smiles": "COc1ccc2c(c1OC)C(=O)O[C@@H]2[C@H]1c2c(cc3c(c2OC)OCO3)CCN1C", "Potency": "inactive"},
      {"smiles": "O=C1NCN(c2ccccc2)C12CCN(CCCC(c1ccc(F)cc1)c1ccc(F)cc1)CC2", "Potency": "inactive"},
      {"smiles": "CCN(Cc1ccncc1)C(=O)C(CO)c1ccccc1", "note": "(stereo unspecified)", "Potency": "inactive"},
      {"smiles": "NC(=O)c1ncn([C@@H]2O[C@H](CO)[C@@H](O)[C@H]2O)c1O", "Potency": "inactive"},
      {"smiles": "NC(Cc1ccc(Cl)cc1)C(=O)O", "note": "(stereo unspecified)", "Potency": "inactive"},
      {"smiles": "CCN(CC)CCOCCOC(=O)C1(c2ccccc2)CCCC1", "Potency": "inactive"},
      {"smiles": "CNCCC(Oc1ccccc1OC)c1ccccc1", "note": "(stereo unspecified)", "Potency": "inactive"},
      {"smiles": "Cc1nc2sccn2c(=O)c1CCN1CCC(=C(c2ccc(F)cc2)c2ccc(F)cc2)CC1", "Potency": "inactive"},
      {"smiles": "C#CCN(C)CCCOc1ccc(Cl)cc1Cl", "Potency": "inactive"}
    ]}
  ]
}
